Source: PubChem BioAssay (Tox21)
Values joined by “and” are separate entries in the source; they are usually repeats but may differ in a detail not shown here. Equal values may be shown once. Records with an inconclusive call do not appear. A call without a number means that no potency is given here. Where a structure was tested more than once in an assay, its records may differ in their call. Active and inactive are the calls of the source. Unless noted, calls come from the whole dose curve; as a rule, active = well fitted curve in the direction sought with a large enough effect in the repeat runs; inconclusive = weak or mixed curves; inactive = no such curve, though single readings can be large; an effect the other way counts as inactive or inconclusive.

Tests used:
[1] = qHTS assay to identify small molecule agonists of the vitamin D receptor (VDR) signaling pathway - cell viability counter screen (AID 743224); conditions: VDR-bla HEK293T viability, CellTiter-Glo luminescence, 16 h; series mostly up to 62.6 µM; note: nearly all actives have a fitted effect of over 50% in size; note: potency is the fitted concentration of half-maximal effect
Procedure, shortened: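 Counter screen run in the same wells as the VDR-bla reporter assay: CellTiter-Glo luminescence, 30 min at room temperature, after 16 h compound treatment at 37C of cells pre-plated for 4 h.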

[2] = qHTS assay to identify small molecule antagonists of the vitamin D receptor (VDR) signaling pathway - cell viability counter screen (AID 743225); conditions: VDR-bla HEK293T viability, CellTiter-Glo luminescence, 16 h; series mostly up to 61 µM; note: nearly all actives have a fitted effect of over 50% in size; note: potency is the fitted concentration of half-maximal effect
Procedure, shortened: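 Compounds were pinned onto VDR-bla HEK 293T cells together with 1-alpha,25-dihydroxyvitamin D3 at 3 nM final. After 16 h at 37C and 5% CO2 plus the reporter readout, cell viability was measured by CellTiter-Glo luminescence (30 min, room temperature).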

[3] = qHTS assay to identify small molecule agonists of the NFkB signaling pathway (AID 1159509; active = well fitted curve in the direction sought with a large enough effect in the signal ratio in the repeat runs, not every such curve was filed as active; the % refers to the signal ratio); conditions: NFkB-bla ME-180 cells, beta-lactamase FRET ratio, 5 h; series mostly up to 61 µM
Procedure, shortened: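 Readout: FRET fluorescence, 405 nm excitation, 460/530 nm emission; beta-lactamase expression disrupts FRET. Cells: ME-180 stably carrying NF-kB-driven bla reporter. Compound exposure 5 hr, 37 C, 5% CO2.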

[4] = qHTS assay to identify small molecule agonists of the NFkB signaling pathway - cell viability counter screen (AID 1159515; calls by dose curve; note: nearly all actives have a fitted effect of over 55% in size); conditions: NFkB-bla ME-180 viability, CellTiter-Glo luminescence, 5 h; series mostly up to 61 µM
Procedure, shortened: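 Read by CellTiter-Glo luminescence (30 min, room temperature) in the wells also used for the beta-lactamase FRET read. ME-180 NFkB-bla cells at 2,000 per well were plated overnight, then exposed to compound for 5 hr at 37 C.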

[5] = qHTS assay to identify small molecule agonists of the endoplasmic reticulum stress response signaling pathway (AID 1159516; active = well fitted activation curve with a large enough effect in the signal ratio in the repeat runs, not every such curve was filed as active; the % refers to the signal ratio); conditions: ESRE-bla HeLa, ER stress beta-lactamase reporter, 5 h; series mostly up to 61 µM
Procedure, shortened: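 Ratiometric FRET readout (405 nm excitation; 460 and 530 nm emission) of a beta-lactamase gene driven by the ER stress response element, after 2 hr substrate loading. HeLa ESRE-bla cells were seeded overnight and treated with compounds for only 5 hr at 37 C.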

[6] = qHTS assay to identify small molecule agonists of the endoplasmic reticulum stress response signaling pathway - cell viability counter screen (AID 1159517; calls by dose curve; note: nearly all actives have a fitted effect of over 50% in size; note: potency is the fitted concentration of half-maximal effect); conditions: ESRE-bla HeLa viability, CellTiter-Glo luminescence, 5 h; series mostly up to 61 µM
Procedure, shortened: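 After overnight attachment, ESRE-bla HeLa cells were treated with Tox21 library compounds for 5 hr. CellTiter-Glo luminescence, read 30 min post-addition at room temperature, reported viability.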

[7] = qHTS assay to identify small molecule antagonists of the retinoid-related orphan receptor gamma (ROR-gamma) signaling pathway - cell viability counter screen (AID 1159520); conditions: Tet-on RORgamma CHO cells viability, ATP luminescence, 16 h; series mostly up to 92.4 µM; note: nearly all actives have a fitted effect of over 50% in size; note: potency is the fitted concentration of half-maximal effect
Procedure, shortened: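 Cytotoxicity was read from cellular ATP (CellTiter-Glo luminescence) after 16 hr at 37 C with 1 uM doxycycline induction. The inducer was added 2 hr after compound transfer to Tet-on ROR gamma CHO cells.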

[8] = biological target: Nuclear receptor ROR-gamma (Homo sapiens) (UniProt P51449); experiment: qHTS assay to identify small molecule antagonists of the retinoid-related orphan receptor gamma (ROR-gamma) signaling pathway (AID 1159521; note: nearly all actives have a fitted effect of over 50% in size; note: potency is the fitted concentration of half-maximal effect); conditions: Tet-on RORgamma CHO cells, RORE-luciferase, 16 h; series mostly up to 92.4 µM
Procedure, shortened: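 Test compounds were applied to Tet-on RORγ CHO cells 2 h ahead of doxycycline hyclate (1 uM final). Luciferase reporter activity was quantified by luminescence after 16 h at 37 C and 5% CO2.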

[9] = qHTS assay to identify small molecule agonists of the AP-1 signaling pathway - cell viability counter screen (AID 1159525; calls by dose curve; note: nearly all actives have a fitted effect of over 55% in size); conditions: ME-180 AP-1-bla cells viability, ATP luminescence, 5 h; series mostly up to 76.8 µM
Procedure, shortened: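 Intracellular ATP by Cell Titer Glo luminescence (30 min, RT) in the same ME-180 AP-1-bla wells after the 5 h compound exposure at 37 °C. Normalised to tetra n-octyl ammonium bromide and DMSO controls.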

[10] = qHTS assay to identify small molecule agonists of the AP-1 signaling pathway (AID 1159526; calls by dose curve); conditions: ME-180 (cervical carcinoma) AP-1-bla reporter, beta-lactamase FRET ratio, 5 h; series mostly up to 76.8 µM

Row | Compound | Potency [1] | Potency [2] | outcome [3] | outcome [4] | outcome [5] | Potency [6] | Potency [7] | Potency [8] | Potency [9] | Potency [10]
1 | C[C@@H](O)[C@H]1C(=O)N2C(C(=O)O)=C(S[C@@H]3CN[C@H](C(=O)N(C)C)C3)[C@H](C)[C@H]12 | inactive | inactive | inactive | inactive | inactive | inactive | inactive | inactive | inactive | inactive
2 | COC(=O)Nc1nc2ccc(Sc3ccccc3)cc2[nH]1 | inactive | inactive | inactive | inactive | inactive | inactive | 26.6 µM (active) | 54.5 µM (active) and inactive | inactive | inactive
3 | CC(=O)[C@@]1(O)CC[C@H]2[C@@H]3CCC4=CC(=O)CC[C@]4(C)[C@H]3CC[C@@]21C | inactive | inactive | inactive | inactive | inactive | inactive | inactive | inactive | inactive | inactive
4 | CC(=O)Nc1ccc(C(=O)O)cc1 | inactive | inactive | inactive | inactive | inactive | inactive | inactive | inactive | inactive | inactive
5 | O=[N+]([O-])c1cccc(Cl)c1 | inactive | inactive | inactive | inactive | inactive | inactive | inactive | inactive | inactive | inactive
6 | C=C(C)C(=O)OCCC[Si](OC)(OC)OC | inactive | inactive | inactive | inactive | inactive | inactive | inactive | inactive | inactive | inactive
7 | CCc1ccccc1O | inactive | inactive | inactive | inactive | inactive | inactive | 60.8 µM (active) and inactive | 30.5 µM (active) and inactive | inactive | inactive
8 | CCC(=O)O | inactive | inactive | inactive | inactive | inactive | inactive | inactive | inactive | inactive | inactive
9 | NC(=O)/N=N/C(N)=O | inactive | inactive | inactive | inactive | inactive | inactive | inactive | inactive | inactive | inactive
10 | NC(=O)NNc1ccccc1 | inactive | inactive | inactive | inactive | inactive | inactive | inactive | inactive | inactive | inactive
11 | NS(=O)(=O)c1cc2c(cc1Cl)NC=NS2(=O)=O | inactive | inactive | inactive | inactive | inactive | inactive | inactive | inactive | inactive | inactive
12 | CCOC(=O)C1OC1c1ccccc1 (configuration not stated) | inactive | inactive | inactive | inactive | inactive | inactive | inactive | inactive | inactive | inactive
13 | CC(C)(N=C=O)c1cccc(C(C)(C)N=C=O)c1 | inactive | inactive | inactive | inactive | inactive | inactive | inactive | inactive | inactive | inactive
14 | CCCCCC/C=C/CCCCCCCC(=O)O | inactive | inactive | inactive | inactive | inactive | inactive | inactive | inactive | inactive | inactive
15 | Cc1ccc(N)c(S(=O)(=O)O)c1 | inactive | inactive | inactive | inactive | inactive | inactive | inactive | inactive | inactive | inactive
16 | Cn1c([N+](=O)[O-])cnc1COC(N)=O | inactive | inactive | inactive | inactive | inactive | inactive | inactive | inactive | inactive | inactive
17 | CN(CCOc1ccc(CC2SC(=O)NC2=O)cc1)c1ccccn1 (configuration not stated) | – | – | inactive | inactive | inactive | inactive | inactive | inactive | inactive | inactive
18 | CCCCCCC(C)(C)S | inactive | inactive | inactive | inactive | inactive | inactive | inactive | inactive | inactive | inactive
19 | O=C1O[C@H](CO)[C@@H](O)[C@H](O)[C@H]1O | inactive | inactive | inactive | inactive | inactive | inactive | inactive | inactive | inactive | inactive
20 | CCCCC(CC)C(=O)OCCOCCOCCOC(=O)C(CC)CCCC (configuration not stated) | inactive | inactive | inactive | inactive | inactive | inactive | inactive | inactive | inactive | inactive
21 | c1ccc2ccccc2c1 | inactive | inactive | inactive | inactive | inactive | inactive | inactive | inactive | inactive | inactive
22 | CCOC(=O)/C=C\C(=O)OCC | inactive | inactive | inactive | inactive | inactive | inactive | inactive | inactive | inactive | inactive
23 | CCCCOCCO | inactive | inactive | inactive | inactive | inactive | inactive | inactive | inactive | inactive | inactive
24 | Nc1cc(-c2ccncc2)c[nH]c1=O | inactive | inactive | inactive | inactive | inactive | inactive | inactive | inactive | inactive | inactive

Row | Compound | Potency [1] | Potency [2] | outcome [3] | outcome [4] | outcome [5] | Potency [6] | Potency [7] | Potency [8] | Potency [9] | Potency [10]
25 | CNC[C@H](O)[C@@H](O)[C@H](O)[C@H](O)CO | inactive | inactive | inactive | inactive | inactive | inactive | inactive | inactive | inactive | inactive
26 | COCC(=O)O | inactive | inactive | inactive | inactive | inactive | inactive | inactive | inactive | inactive | inactive
27 | O=C1N=C(O)CN1/N=C/c1ccc(-c2ccc([N+](=O)[O-])cc2)o1 | inactive | inactive | inactive | inactive | inactive | inactive | inactive | inactive | inactive | inactive
28 | CCc1ccc(O)cc1 | inactive | inactive | inactive | inactive | inactive | inactive | inactive | inactive | inactive | inactive
29 | CCCCCCCCCC(=O)O | inactive | inactive | inactive | inactive | inactive | inactive | inactive | inactive | inactive | inactive
30 | CCCCCCCCCCCCN | inactive and 49 µM (active) | inactive and 54.9 µM (active) | inactive | inactive | inactive | 11.1 µM (active) and 21.9 µM (active) and 19.8 µM (active) | inactive | inactive | inactive | inactive
31 | CC[Si](OC(C)=O)(OC(C)=O)OC(C)=O | inactive | inactive | inactive | inactive | inactive | inactive | inactive | inactive | inactive | inactive
32 | OCC1CCCO1 (configuration not stated) | inactive | inactive | inactive | inactive | inactive | inactive | inactive | inactive | inactive | inactive
33 | Nc1nc2ncc(CNc3ccc(C(=O)N[C@@H](CCC(=O)O)C(=O)O)cc3)nc2c(=O)[nH]1 | inactive | inactive | inactive | inactive | inactive | inactive | inactive | inactive | inactive | inactive
34 | CC1(C)CC(N=C=O)CC(C)(CN=C=O)C1 (configuration not stated) | inactive | inactive | inactive | inactive | inactive | inactive | inactive | inactive | inactive | inactive
35 | O=S(=O)(O)CCS | inactive | inactive | inactive | inactive | inactive | inactive | inactive | inactive | inactive | inactive
36 | Oc1c(Cl)cc(Cl)c(Cl)c1Cl | inactive | – | inactive | inactive | inactive | inactive | inactive | 53.3 µM (active) and 61.1 µM (active) | inactive | inactive
37 | Nc1c(S(=O)(=O)O)cc(Br)c2c1C(=O)c1ccccc1C2=O | inactive | inactive | inactive | inactive | inactive | inactive | inactive | inactive | inactive | inactive
38 | CCCCNC(N)=O | inactive | inactive | inactive | inactive | inactive | inactive | inactive | inactive | inactive | inactive
39 | CC#C[C@]1(O)CC[C@H]2[C@@H]3CCC4=CC(=O)CCC4=C3[C@@H](c3ccc(N(C)C)cc3)C[C@@]21C | inactive | inactive | inactive | inactive | inactive | inactive | inactive | 30.6 µM (active) and 26.6 µM (active) | inactive | inactive
40 | c1ccc2[nH]cnc2c1 | inactive | inactive | inactive | inactive | inactive | inactive | inactive | inactive | inactive | inactive
41 | CC(C)Cc1ccccc1 | inactive | inactive | inactive | inactive | inactive | inactive | inactive | inactive | inactive | inactive
42 | CCCCCCCCC | inactive | inactive | inactive | inactive | inactive | inactive | inactive | inactive | inactive | inactive
43 | CC1Cc2ccccc2N1NC(=O)c1ccc(Cl)c(S(N)(=O)=O)c1 (configuration not stated) | inactive | inactive | inactive | inactive | inactive | inactive | inactive | inactive | inactive | inactive
44 | CCCCCCCCCCC=CC1CC(=O)OC1=O (configuration not stated) | inactive | inactive | inactive | inactive | inactive | inactive | inactive | 54.8 µM (active) and inactive | inactive | inactive
45 | O=[N+]([O-])C(CO)(CO)CO | inactive | inactive | inactive | inactive | inactive | inactive | inactive | inactive | inactive | inactive
46 | CCCCCCCCCCCCOCC1CO1 (configuration not stated) | inactive | inactive | inactive | inactive | inactive | inactive | inactive | inactive | inactive | inactive
47 | Clc1cc(Cl)c(Cl)cc1Cl | inactive | inactive | inactive | inactive | inactive | inactive | inactive | inactive | inactive | inactive
48 | O=Nc1ccc(O)cc1 | inactive | inactive | inactive | inactive | inactive | inactive | inactive | inactive | inactive | inactive
